The structures appear in SMILES notation. Over roughly 1,500 compounds, “activity” has its median near 2; the lowest 2% begin near -18. This is one part of a sample in which the lowest values are shown more often than they occur. Calls of active or inactive are those of the source.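 Rule for the calls: active = inhibition of at least 40% at 10 µM; inconclusive = no clear call, values can overlap the other calls; inactive = the rest.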

Chain of Sulfhydryl oxidase 1 (Homo sapiens) (O00391 whole entry, looked up): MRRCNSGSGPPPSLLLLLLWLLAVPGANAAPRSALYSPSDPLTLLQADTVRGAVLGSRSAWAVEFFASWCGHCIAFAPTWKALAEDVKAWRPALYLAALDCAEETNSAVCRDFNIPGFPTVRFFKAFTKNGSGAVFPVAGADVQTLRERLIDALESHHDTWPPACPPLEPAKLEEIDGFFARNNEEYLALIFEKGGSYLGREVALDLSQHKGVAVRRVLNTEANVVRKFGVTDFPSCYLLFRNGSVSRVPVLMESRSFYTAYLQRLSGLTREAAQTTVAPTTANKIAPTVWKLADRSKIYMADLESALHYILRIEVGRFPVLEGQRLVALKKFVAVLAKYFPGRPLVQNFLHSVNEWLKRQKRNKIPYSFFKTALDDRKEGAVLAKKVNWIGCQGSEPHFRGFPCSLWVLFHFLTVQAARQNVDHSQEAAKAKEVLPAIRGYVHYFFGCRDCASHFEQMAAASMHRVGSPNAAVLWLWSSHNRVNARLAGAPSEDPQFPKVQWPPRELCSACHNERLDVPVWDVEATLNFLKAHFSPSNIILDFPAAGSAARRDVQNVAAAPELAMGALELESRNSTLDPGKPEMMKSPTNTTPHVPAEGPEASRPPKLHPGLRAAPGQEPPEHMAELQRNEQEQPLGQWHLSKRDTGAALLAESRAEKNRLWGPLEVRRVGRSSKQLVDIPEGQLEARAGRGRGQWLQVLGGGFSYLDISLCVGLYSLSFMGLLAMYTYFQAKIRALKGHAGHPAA

The experiment concerns the target Sulfhydryl oxidase 1 (Homo sapiens) (UniProt O00391). The experiment can be described thus: human QSOX1 sulfhydryl oxidase inhibition – biochemical, ROS-Glo luminescence, single concentration, confirmation (AID 1347421).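 Note: 0% = DMSO wells with enzyme and 100% = wells lacking QSOX1 enzyme.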 The conditions noted are these: recombinant hQSOX1, RNase A substrate, ROS-Glo H2O2 luminescence; at 10 µM.
On to `COc1ccccc1C(=O)C1CCCN(Cc2ccc(OCCO)cc2)C1` (centres undefined), for which the activity worked out at 1.5%. Consider `COc1ccc2oc3nc(=O)c4ccccc4c-3cc2c1`, for which the activity was -123% (inactive). `CC(C)NC(=O)C1CCN(C2CCN(C3CCSCC3)CC2)CC1`: the activity is 0.2%.

In the case of `C=CCNC(=O)CCc1ccc(S(=O)(=O)NC)cc1`, the activity was -11.4% (inactive).

Consider `CSc1ncc(CN2CCCC(CO)(CCOc3ccccc3)C2)cn1` (centres undefined), for which the activity was 10.5%. For the molecule `CCOC(=O)c1nc(-c2ccc(F)cc2)no1`, the activity was -21.6% (inactive). In the case of `O=C(CN1C(=O)CCNC1=O)N1CCC(OCc2ccccc2)CC1` it was 2.9%; in that of `Cc1cccc(N2CCN(CC(=O)Nc3ccc(S(N)(=O)=O)cc3)CC2)c1C`, -11.2% (inactive). As to `COc1ccc(CNCCCN2CCOCC2)cc1OCC(O)CN1CCCC1` (centres undefined), the activity turned out to be 4.6%. Take `CN(C)S(=O)(=O)c1ccc(CCC(=O)N2CCOCC2)cc1`: the activity turned out to be 1.9%. Turning to `COc1ccc(C(C)N(C)Cc2nc(-c3ccc(OC)cc3OC)oc2C)cc1` (centres undefined), the activity is 5.7%. Take `Cc1oc(-c2ccccc2Cl)nc1CN(Cc1cnn(C)c1)C(C)C`: the activity came to 5.9%. For `CCN(CC)S(=O)(=O)Cc1ccccc1Cl`, the activity was -19.9% (inactive).

For the molecule `Cc1nc(-c2ccc(CN3CCC(CCn4cccn4)CC3)cc2)[nH]c(=O)c1F`, the activity is 7.1%. Regarding `CCS(=O)(=O)c1ncc(CN(C)CC(O)c2ccccc2)n1Cc1ccccc1` (centres undefined), the activity turned out to be 6.9%.

On to `COc1ccc(N2CCN(C(=O)c3cccc(-n4cnnc4)c3)CC2)cc1`, for which the activity is -22.3% (inactive). Take `O=C(c1ccc(-c2ccccc2)c(F)c1)C1CCCN(C(=O)CCc2cnccn2)C1` (centres undefined): the activity came out at 9.5%. As for `NC(=O)C1CCCN(C(=O)Nc2ccc(F)cc2)C1` (centres undefined), the activity was -0.4% (inactive). Consider `COc1ccccc1CCN1CCC(CN(C)C(=O)c2cscn2)CC1`, for which the activity is -1.8% (inactive). With `COCc1ccc(C(=O)N2CCC(CCC(=O)NCc3cccnc3)CC2)o1`, the activity was 4.1%. For `O=C(NCC(c1ccc(F)cc1)N1CCCC1)c1cn(CCN2CCOCC2)nn1` (centres undefined), the activity turned out to be 2.4%.

For `O=C(CCc1ccncc1)N1CCOC(Cc2ccccc2Cl)C1` (centres undefined), the activity worked out at 3.1%. In the case of `CN(C)CCC1CN(Cc2cnc(-c3ccccc3)s2)CCO1` (centres undefined) it was -0.6% (inactive). Turning to `CCN1CCCC1CN(CC1CCN(CCOC)CC1)C(=O)CCc1ccc(=O)[nH]n1` (centres undefined), the activity was 6.9%. As for `Cc1cc(C)c(S(=O)(=O)Nc2ncn[nH]2)c(C)c1`, the activity was -18.4% (inactive). In the case of `CC(C)CCCC1CN(Cc2ncc[nH]2)CCO1` (centres undefined), the activity was 5.8%. The result for `Cc1ccc(NC(=O)CN2CCc3ccccc3C2)cc1` reads -21.7% (inactive); that for `Cc1cc(CNCc2cccc(OCC(O)CN3CCCCCC3)c2)on1` (centres undefined), -2.7% (inactive).

Take `COc1ccc(-c2noc(CN3CCC(C)CC3)n2)cc1OC`: the activity is -16% (inactive). As to `O=C(CCC1CCCN(C/C=C/c2ccc(F)cc2)C1)N1CCCC1` (centres undefined), the activity is -1.2% (inactive).

Take `c1ccc(-c2nn3c(-c4cccs4)nnc3s2)nc1`: the activity is -20.4% (inactive). In the case of `CCC(=O)Oc1ccc(-c2nc(-c3cccc(OC)c3)no2)cc1` it was 86.9% (active); in that of `OCC1CCN(C2CCCN(Cc3cccc(OC4CCCC4)c3)C2)CC1` (centres undefined), 7%; in that of `CCN1CCCC1CNC(=O)CCC1CCN(Cc2cc(OC)c3c(c2)OCO3)CC1` (centres undefined), 0.6%.

With `COc1ccc(CNCCCSC)cc1OCC(O)CN(C)C(C)C` (centres undefined), the activity is 3.5%. Take `O=C(c1cc2ccccc2oc1=O)N1CCOC(CC2CCCCC2)C1` (centres undefined): the activity is 0.4%. For `COCCCNc1nc2nonc2nc1N(C)CCN1CCOCC1`, the activity is -1.4% (inactive). Regarding `CC(C)CCCC1CN(C(=O)CCC(N)=O)CCO1` (centres undefined), the activity was found to be 6.8%.

In the case of `CN(C)CCC1CN(C(=O)CSc2ccccc2)CCO1` (centres undefined), the activity is 4.2%. Consider `CCCn1c(=O)c2c(nc3n2CCN3Cc2ccco2)n(C)c1=O`, for which the activity was -9.9% (inactive). The result for `O=C(/C=C/c1cccnc1)N1CCCC(N2CCN(c3ccc(F)cc3)CC2)C1` (centres undefined) reads 1%; that for `COc1ccc(OC2CCN(C(=O)C3CC3)CC2)c(C(=O)NCCCN2CCOCC2)c1`, 2%. The result for `CCn1cc(-c2nc(-c3ccccn3)no2)cn1` reads 44.4% (active); that for `O=C(CN1CCCCCC1)Nc1ccc(Cl)cc1`, -10% (inactive); that for `COc1ccc(OC)c(-c2nc(CN3CCN(C(=O)c4ccco4)CC3)c(C)o2)c1`, -4% (inactive). In the case of `CCN(CC)CC(=O)N1CCOC(Cc2ccccc2Cl)C1` (centres undefined) it was 2.5%; in that of `COc1ccc(N2CCN(C(=O)c3ccc(-n4cnnc4)cc3Cl)CC2)cc1`, -13.7% (inactive). Regarding `O=C(Cn1nnc(-c2cccs2)n1)NCCC1=CCCCC1`, the activity was -7.9% (inactive). For `COC(=O)c1ccc(-c2noc(CN(C)CC3Cc4ccccc4O3)n2)cc1` (centres undefined), the activity was 5.4%. In the case of `COc1cc(CN2CC[C@@H](N3CCCCCC3)[C@H](O)C2)ccc1F` it was 0.7%. For `CS(=O)(=O)N(CC(=O)N1CCCC1)Cc1ccc(F)cc1`, the activity was -19.7% (inactive). As for `O=C(CSc1nnc(-c2ccco2)o1)Nc1ccc(Br)cc1`, the activity was 2.3%. Consider `COC(=O)CCCNC(=O)C1CCC(=O)N(Cc2ccccc2OC)C1` (centres undefined), for which the activity is 1.6%.

On to `C=CCC(=O)N(CCOC)CC1CCCN(C2Cc3ccccc3C2)C1` (centres undefined), for which the activity turned out to be 6.2%. Turning to `CC(=O)Nc1cccc(C(=O)N2CCN(c3ccccc3)CC2)c1`, the activity was 5.9%. For the molecule `COCCN1C(=O)C(=O)/C(=C(\O)c2ccc(OC)cc2C)C1c1cccnc1` (centres undefined), the activity was -3% (inactive). `Cc1occc1-c1nnc2n1N=C(c1ccccc1)CS2`: the activity is -19.7% (inactive).

For `COCCN1CCCC(O)(CN2CCCCCC2)C1=O` (centres undefined), the activity was 10.4%. For the molecule `COc1cccc(NC(=O)CCC2CCN(C(=O)CCc3cnccn3)CC2)c1`, the activity is -0.4% (inactive). Take `CCOC(=O)C1(CCCc2ccccc2)CCN(C(=O)CCn2cnnn2)CC1`: the activity turned out to be 0.6%. With `COC(=O)c1ccc(CNC(=O)CC2C(=O)NCCN2Cc2cccs2)cc1` (centres undefined), the activity came to 2.8%.

Regarding `CC(C)Oc1cccc(C(=O)Nc2ncn[nH]2)c1`, the activity is -3.3% (inactive). In the case of `CC(C)Cc1ccc(CN2CCCC(NC3CCN(C)CC3)C2)cc1` (centres undefined), the activity was -2.5% (inactive). Turning to `O=C(c1ccc(-c2ccccc2)cc1)C1CCCN(C(=O)CN2C(=O)CSC2=O)C1` (centres undefined), the activity came to 5.7%. Turning to `CCCCNC(=O)N1CCN(Cc2ccccc2Cl)CC1`, the activity was -7% (inactive). In the case of `c1ccc(Cc2nn3c(-c4cccs4)nnc3s2)cc1`, the activity is -5.3% (inactive). The result for `CC(C)(C)C1(c2ccccc2)NC(=O)N(CC(=O)N2CCCCC2)C1=O` (centres undefined) reads -23.9% (inactive); that for `Fc1ccc(C2(c3noc(-c4cn[nH]c4)n3)CCOC2)cc1` (centres undefined), 2.1%; that for `c1ccc(-c2nn3c(-c4ccco4)nnc3s2)nc1`, -4.2% (inactive).

The record behind these values is PubChem BioAssay AID1347421 (Sanford-Burnham Center for Chemical Genomics, 2020).
